# Values joined by “and” are separate entries in the source; they are usually repeats but may differ in a detail not shown here. Identical values can stand only once. Among all 310,000 compounds or so, about 970 (0.31%) were called active. Shown is part of a subset that was picked to be rich in actives. Unmarked numbers belong to inactive results.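 Rule for the calls: active = every replicate shows inhibition above about 80%, whatever the replicate mean (limit read from the data); inconclusive = mean inhibition reaches the set limit but some replicate falls short; inactive = the rest.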
# Assay: reduced ATP signal of yeast carrying P. falciparum Hsp90 – S. cerevisiae, BacTiter-Glo luminescence, single point, set 2, antimalarial PfHsp90 inhibitor project, primary screen (AID 504621);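 note: yeast relying on Plasmodium falciparum Hsp90 in place of its own; 0% = DMSO neutral controls and 100% = 20 µM radicicol positive controls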
# Settings: S. cerevisiae expressing PfHsp90, growth, 48 h, at 9.4 µM, stronger effect = higher value, yeast lacking PDR1 and PDR3 efflux regulators
row,SMILES,inhibition
1,CC1(C)C2CCC1(C)C(OC(=O)c1ccc(O)cc1)C2 (configuration not stated),11.7%
2,FC(F)(F)c1cnc(Oc2ccccc2-c2nnc(-c3ccc(Cl)cc3)o2)c(Cl)c1,-8.43%
3,COc1ccc2c(c1)C(=O)CC(c1ccccc1)O2 (configuration not stated),-30%
4,COc1cc(/C=N/O)cc(Br)c1OS(=O)(=O)c1ccc(C)cc1,-10.1%
5,O=C(Nc1ccn(CCCNCc2ccc3[nH]ccc3c2)c(=O)n1)OCc1ccccc1,-7.16%
6,O=C(NNc1nc(N2CCCC2)nc(N2CCCC2)n1)c1ccccc1,16.9%
7,O=C(NN=Cc1ccc([N+](=O)[O-])cc1)C1CC1,-9.96%
8,CC[C@@H]1Cc2cc(O)ccc2C2=C1c1ccc(O)cc1C[C@H]2CC,108% (active)
9,O=C(c1ccccc1)N1N=C(c2ccccc2O)CC1c1ccc(Br)cc1 (configuration not stated),-6.75%
10,O=C(CSc1ccc(-c2ccccn2)nn1)Nc1ccccc1,119% (active)
11,O=S(=O)(NC1CCCCC1N1CCCCC1)c1ccc(Cl)cc1 (configuration not stated),-25%
12,CSCCC(NC(=O)COc1ccccc1)C(=O)N1CCN(c2cccc(C(F)(F)F)c2)CC1 (configuration not stated),46.4%
13,O=C(O)C(CCc1ccccn1)c1ccccc1 (configuration not stated),-16%
14,O=C(Nc1ccc(S(=O)(=O)N2CCOCC2)cc1)C1CCN(S(=O)(=O)c2ccc(Cl)cc2)CC1,-11.4%
15,COc1ccc(C(=O)/C=C/c2ccc(-c3ccccc3)cc2)cc1CSCC(=O)O,105% (active)
16,CCN(/N=C/c1ccc(N(C)C)cc1)c1nc2ccccc2[nH]1,24%
17,CC1(C)N=C(N)NC(Nc2ccc(Cl)cc2)=N1,7.88%
18,c1ccc(NCc2cccc3ccccc23)nc1,3.43%
19,COc1cccc2c1C(=O)c1c(O)c3c(c(O)c1C2=O)CC(O)(C(C)=NNC(=O)c1ccc(Cl)c(Cl)c1)CC3OC1CC(N)C(O)C(C)O1 (configuration not stated),-3.52%
20,C=CC(=O)Nc1ccc(Nc2ccnc(Nc3ccc(N4CCN(C)CC4)cc3)n2)cc1,1.37%
21,Cc1ccc(/C=N/NC(=O)c2cc3ccccc3cc2O)o1,-3.13%
22,Oc1ccc2ccccc2c1N=Nc1nccs1,131% (active)
23,O=C(O)CC1=C(Nc2ccccc2)C(=O)N(c2ccccc2)C1c1ccc(Cl)cc1 (configuration not stated),-10.5%

row,SMILES,inhibition
1,Fc1ccccc1COc1cccc2cccnc12,5.74%
2,OCC1(CO)CC2(C1)CC(CO)(CO)C2,6.26%
3,NNc1cccc(C=Cc2ccccc2)cc1=O,17.2%
4,Oc1ccccc1C1=NN(c2ccccc2)C(c2ccccc2)C1 (configuration not stated),106% (active)
5,COc1ccc(/C=C/C(=O)c2cc(Br)ccc(=O)c2O)cc1,99.7% (active)
6,COc1cccc(/C=N/Nc2ncc(C(F)(F)F)cc2Cl)c1O,91.5% (active)
7,O=C(CC1SCCNC1=O)Nc1ccc(Cl)c(Cl)c1 (configuration not stated),15%
8,COc1ccc(CCN2CC(C(=O)OCC(=O)NCc3ccccc3Cl)CC2=O)cc1OC (configuration not stated),-2.54%
9,O=C(CC(n1cncn1)C(Cl)(Cl)Cl)c1ccc([N+](=O)[O-])cc1 (configuration not stated),123% (active)
10,COc1ccccc1C(=O)c1ccccc1C(=O)c1ccccc1,-29.9%
11,OCCN1CCN(CCO)C1=S,15.3%
12,Cc1cccc(NC(=O)c2nc(S(=O)(=O)Cc3ccccc3)ncc2Cl)c1,98.3% (active)
13,O=[N+]([O-])c1ccc(C=Nc2ccc(Cl)cc2Cl)s1,110% (active)
14,O=[N+]([O-])c1ccc(N=NNc2ccc([N+](=O)[O-])cc2)cc1,-30.4%
15,COc1ccc2sc(-c3ccc(N(C)C)cc3)c(C#CCO)c2c1,15%
16,CCOC(=O)c1ccc(N2C(=O)CC(N3CC(C)OC(C)C3)C2=O)cc1 (configuration not stated),11.2%
17,NC(=O)C1CCN(C(=O)c2cc(S(=O)(=O)N3CCN(c4ccccc4)CC3)ccc2Cl)CC1,-2.95%
18,O=[N+]([O-])c1ccc(C=NN=Cc2ccc([N+](=O)[O-])cc2)cc1,-1.39%
19,COc1ccccc1NC(=O)N(O)C1(C#N)CCCCC1,-17.6%
20,CCOc1ccc(C(C)C)cc1S(=O)(=O)n1nc(C)cc1C,11.4%
21,Cc1ccc2nc(-c3ccncc3)cc(C(=O)Nc3ccncc3)c2c1,-8.61%
22,Cc1cccc(C)c1NC(=O)C(Cl)C(=O)c1ccccc1 (configuration not stated),106% (active)
23,Cc1cc([N+](=O)[O-])ccc1NS(=O)(=O)c1ccccc1,-35.7%

row,SMILES,inhibition
1,COc1ccc(Cn2cc(CN3CCS(=O)(=O)N(Cc4ccc(-c5cccc(Cl)c5)cc4)C(C)C3=O)nn2)cc1 (configuration not stated),-24.7%
2,O=C(Nc1ccccc1Cl)/C(Cl)=C(\Cl)S(=O)c1ccccc1 (configuration not stated),127% (active)
3,O=C1/C(=C\c2ccc(O)cc2)CCC1CNc1ccc(Cl)cc1 (configuration not stated),42.3%
4,Cc1ccc(CS(=O)(=O)c2ncc(Cl)c(C(=O)Nc3nnc(C)s3)n2)cc1,7.63%
5,COc1cc(/C=N/O)cc(Br)c1OCc1cccc(Cl)c1,121% (active)
6,Oc1c(CN2CCCC2)cc(COCc2ccccc2)c2cccnc12,16.4%
7,CN(/N=C/c1ccccc1)C(=S)c1ccccc1,-15.5%
8,O=C(Cn1c[n+](CC(=O)c2ccc([N+](=O)[O-])cc2)cn1)c1ccc([N+](=O)[O-])cc1,-20.5% and -1.84%
9,CCN1C[C@@H]2[C@@H]3C(=O)N(C)C(=O)[C@@H]3[C@](C)(C1=O)N2C(=O)c1ccccc1,-20.8%
10,O=C(Nc1nc(-c2ccco2)c(-c2ccco2)s1)c1ccco1,92% (active)
11,CCCN(CCC)S(=O)(=O)c1cc2c(cc1Br)CCN2C(=O)CC,-17.7%
12,CCCCNC(=O)C(C)N(CCN(C)C)C(=O)CCCN1C(=O)NC(c2ccc(Cl)cc2)C(C(=O)OCc2ccccc2)=C1C (configuration not stated),-3.34%
13,Cc1cc(N=Nc2ccc3ccccc3c2)ccc1O,107% (active)
14,C#CCOCCOCCOCCNc1nc(N2CCOCC2)nc(N2CCN(C(=O)[C@H](Cc3ccc(O)cc3)n3cc(CCO)nn3)CC2)n1,2.07%
15,Cc1cc2c(cc1C)NC1(C[C@H]3CCC(=O)N4CC[C@@H](C1)[C@@H]34)C(=NC(C)(C)CC(C)(C)C)N2 (some centres not stated),3.65%
16,CC(=O)Oc1ccc2c(c1)C(=O)c1ccccc1C2=O,6.15%
17,c1ccc2sc(NN=C3CCCC3)nc2c1,7.45%
18,O=C(Nn1cnnc1)c1ccc([N+](=O)[O-])cc1,10.8%
19,O=C(Nc1c(Br)cc2c(c1Br)Cc1cc([N+](=O)[O-])ccc1-2)C(Cl)Cl,-28.5%
20,COC(=O)Cn1cc(/C=C/[N+](=O)[O-])c2ccccc21,-17%
21,COc1cc(/C=C/c2ccc(/C=C/c3cc(OC)c(OC)c(OC)c3)cc2)cc(OC)c1OC,-3.68%
22,CN(C)S(=O)(=O)Oc1ccccc1C(=O)Nc1ccccc1Cl,15.5%
23,O=C(Cc1nc2ccccc2[nH]c1=O)c1ccc(Cl)cc1,-1.68%

row,SMILES,inhibition
1,CC(C)(C)OC(=O)N(Cc1ccccc1)Cc1ccc(OCc2cccc(NC(=O)c3ccccc3)c2)cc1,25%
2,O=S(=O)(Nc1ccc2ccccc2c1)N1CCCCC1,2.41%
3,CSc1ncc(Cl)c(C(=O)Nc2cc(C)ccc2C)n1,7.23%
4,Cc1ccc(-c2csc(C(C#N)=C(O)CN3CCN(C(=O)c4ccco4)CC3)n2)cc1,4.72%
5,CCOc1ccc(S(=O)(=O)N2CCN(C(=O)c3oc4ccccc4c3C)CC2)cc1,-16.3%
6,Oc1ccc(/C=N/N(Cc2ccccc2)c2ccccc2)cc1,96.6% (active)
7,CSCCC(NC(=O)COc1ccccc1)C(=O)OCc1ccc(Cl)cc1 (configuration not stated),6.52%
8,COc1ccc(-c2nc3cc(C)ccn3c2NC2CCCCC2)cc1SC1CCCCC1,9.74%
9,S=c1[nH]nc(-c2cc(-c3ccccc3)n[nH]2)n1/N=C/c1c2ccccc2cc2ccccc12,-28.2%
10,COc1ccc(OCc2cn3c(C)cc(C)nc3n2)cc1,-13.7%
11,O=S(=O)(Cc1ccc(Cl)cc1Cl)c1ccc(Cl)cc1,-35.8%
12,O=C(Nc1ccc(Cl)cc1)Nc1nnc(/C=C/c2ccccc2)s1,8.47%
13,CC(C)(C)OC(=O)N1CCC(C(=O)Nc2cccc(C(=O)NCCc3ccccc3)c2)CC1,5.32%
14,Cc1ccc(C)c(N2CCN(C(=O)CCc3nc(-c4cccc(C(F)(F)F)c4)no3)CC2)c1,-1.63%
15,COC(=O)/C=C\C(=O)Nc1cccc([N+](=O)[O-])c1,106% (active)
16,CCCCN(CCCC)CCC(O)c1cc2c(Cl)cc(Cl)cc2c2cc(C(F)(F)F)ccc12 (configuration not stated),110% (active)
17,CCCCN1CC(COc2ccccc2)Oc2cccc(F)c2S1(=O)=O (configuration not stated),-1.66%
18,CN(CCc1ccccc1)C(=O)c1cccc(NC(=O)Cc2cccc(NC(=O)C3CCCN(C(=O)C4CCC4)C3)c2)c1 (configuration not stated),10.6%
19,O=C(CCNC(=O)c1ccccc1)Nc1nc2ccccc2s1,-3.35%
20,c1ccc(CCc2ccccn2)cc1,12.1%
21,FC(F)(F)c1ccc(-c2cccc3c2C2CC3CCN2Cc2ccccc2)cc1 (configuration not stated),6.57%
22,CSc1nnc(NC(=O)c2nc(S(=O)(=O)Cc3ccc(C)cc3)ncc2Cl)s1,11.8%
23,CCS(=O)(=O)Nc1cccc(-c2cc(-c3ccccc3)c3cc(C)ccc3n2)c1,102% (active)

# From PubChem BioAssay AID504621 (Broad Institute, 2011)
